From ChEMBL document CHEMBL3988442, “University of Dundee, Small-Polar-MMV Screening Library” (2021)
Among all 48,000 compounds or so, about 13,000 (27%) showed an effect of 50% or more. This is one part of the list.

system: Wolbachia pipientis; assay: Anti-Wolbachia Cell-Based Screen; format: functional; design: scale not given: in the data most compounds retested in dose-response had high values; conditions: 5 µM

| SMILES | Percent Effect |
| --- | --- |
| c1cncc(CN2CCC3(CCCN(c4nncs4)C3)C2)c1 (stereo not drawn) | 3.767% |
| COc1ncc(CN2CCC3(CCCN(CC4CCC4)C3)C2)cn1 (stereo not drawn) | 83.26% |
| CC(C)(C)n1cc(C2=CCN(CCc3ccccn3)CC2)cn1 | 15.47% |
| O=C(O)C(F)(F)F.O=C(O)C(F)(F)F.O=C(O)C(F)(F)F.c1ccc(CN2CCCC3(CCN(Cc4cccs4)C3)C2)nc1 (stereo not drawn) | 118.7% |
| COCCCNC(=O)c1cn(C(C)(C)C)c2ncccc12 | 120.5% |
| O=C(C1CCN(S(=O)(=O)N2CCCC2)CC1)N1CCC2(CC1)OCCO2 | 110.6% |
| Cc1ccc(S(=O)(=O)N2C[C@@H]3CCN[C@@H]3C2)cc1 | -12.06% |
| O=C(C[C@@H]1COC[C@H]2CN(Cc3cccnc3)C[C@@H]12)NCC1CC1.O=C(O)C(F)(F)F.O=C(O)C(F)(F)F | 115.9% |
| CC(Cn1cccn1)NCc1nc(-c2cccs2)no1 (stereo not drawn) | -0.9937% |
| CCC1CNCc2cc3c(OC)ccc(OC)c3nc2O1 (stereo not drawn) | 82.52% |
| CC(Cn1cccn1)NCC(=O)NC1CCOCC1 (stereo not drawn) | 1.6% |
| Cc1ccc([C@]2(O)CC[C@H]3CN(Cc4cccnc4)C[C@H]32)nc1 | 129.8% |
| CN(C)C(=O)CN1CCC2(CCCN(Cc3cccnc3)C2)C1=O.O=C(O)C(F)(F)F.O=C(O)C(F)(F)F (stereo not drawn) | -8.484% |
| CN(C)C(=O)CN1C[C@@H]2CC[C@H](C1)N(Cc1c(Cl)cncc1Cl)C2 | -12.98% |
| C[C@H]1CN2C[C@H](O)CC2CN1Cc1ccncc1 (stereo partly drawn) | 120.2% |
| O=C(O)C(F)(F)F.O=C(O)C(F)(F)F.O=C1CO[C@@H]2CN(Cc3cccs3)C[C@H]2N1Cc1ccncc1 | -4.405% |
| O=C(O)C(F)(F)F.O=C(O)C(F)(F)F.c1cncc(COC[C@H]2CC[C@H]3[C@H](CCN3Cc3nccs3)O2)c1 | 8.415% |
| COc1cc(CNC(C)Cn2cccn2)cc(OC)c1OC.Cl (stereo not drawn) | -0.312% |
| N#CC1(c2ccccc2)CCN(C(=O)C2CCCN(CC(N)=O)C2)CC1 (stereo not drawn) | -8.527% |
| Cl.NC1(c2nc(C(F)(F)F)cc(=O)[nH]2)CCCCC1 | -23.28% |
| Cc1nnsc1CN1C[C@H]2CC[C@@H]1CN(Cc1ccccn1)C2 | -5.416% |

| SMILES | Percent Effect |
| --- | --- |
| CN(C)C(=O)C1CCC2(CCNCC2)C1.O=C(O)C(F)(F)F (stereo not drawn) | -33.97% |
| CCOC(=O)N1CCCC2(CCCNC2)C1.Cl (stereo not drawn) | -10.87% |
| CCOC[C@H]1CC[C@H]2[C@H](CCN2Cc2c(C)noc2C)O1.O=C(O)C(F)(F)F | 4.615% |
| CN(C)CCN(Cc1ccco1)C(=O)Cc1cn2ccsc2n1 | 1.866% |
| COCCN1C[C@@H]2[C@@H](OC)CCN(Cc3cccc(C)n3)[C@@H]2C1.O=C(O)C(F)(F)F.O=C(O)C(F)(F)F.O=C(O)C(F)(F)F | 0.3153% |
| Cc1noc(C)c1CN1CC2(CCCCN2C)CC1=O.O=C(O)C(F)(F)F (stereo not drawn) | -9.804% |
| CC(C)COC(=O)N1CCC2(CCNC2)C1.Cl (stereo not drawn) | -11.51% |
| CC(C)(C)c1n[nH]c(C2CN(CC3CCC3)CCO2)n1 (stereo not drawn) | 7.516% |
| CC(C)N1[C@H](CN(C)C)C[C@@H]2CN(c3ncc(F)cn3)CC[C@@H]21.O=C(O)C(F)(F)F.O=C(O)C(F)(F)F.O=C(O)C(F)(F)F | 3.695% |
| NC1(c2nc(-c3cccs3)cc(=O)[nH]2)CCCCC1 | -5.956% |
| CN(C)c1ncc2c(c1C(=O)O)CCN(Cc1ccco1)C2.O=C(O)C(F)(F)F.O=C(O)C(F)(F)F | 87.52% |
| CN(C)Cc1cncc2c1CCN(Cc1ccoc1)C2.Cl.Cl.Cl | 105% |
| CNC(=O)c1ccc2c(c1)C1(CCN(CCOC)CC1)C(=O)N2.O=C(O)C(F)(F)F | 94.3% |
| Cc1ccc(N2CCO[C@H]3CN(Cc4ccccn4)C[C@H]32)nn1.O=C(O)C(F)(F)F.O=C(O)C(F)(F)F.O=C(O)C(F)(F)F | -12.44% |
| CN1C[C@H](NC(=O)c2cscn2)[C@@H]2OCCC[C@@H]21.O=C(O)C(F)(F)F | 111.9% |
| CN1C(=O)C2(CCN(Cc3nccn3C)CC2)c2ccccc21.O=C(O)C(F)(F)F | -27.57% |
| NCC1(c2cccc(C(F)(F)F)c2)CC1 | -45.72% |
| COCCN(C)C(C)Cc1ccccc1OC (stereo not drawn) | -4.833% |
| CCc1nc(CNC(C)Cn2cccn2)cs1 (stereo not drawn) | 2.575% |
| CCOC[C@@H]1CC[C@H]2[C@H](CCN2Cc2c(C)noc2C)O1.O=C(O)C(F)(F)F | 3.079% |
| COCCN1CC[C@@H]2CN(Cc3cccnc3OC)C[C@@H]2C1.O=C(O)C(F)(F)F.O=C(O)C(F)(F)F | 130.6% |

| SMILES | Percent Effect |
| --- | --- |
| CC(c1ccccc1F)N1CCN(C(=O)Cc2ccncc2)CC1 (stereo not drawn) | -4.813% |
| COCC(=O)NC[C@H]1C[C@@H]2CCN1C[C@@H]2CN1CCc2ccccc2C1 | -3.386% |
| O=C(CC1CC1)N[C@@H]1CN(Cc2ccccn2)C[C@@H]2CCCO[C@@H]21.O=C(O)C(F)(F)F.O=C(O)C(F)(F)F | -3.839% |
| CCS(=O)(=O)N1CCN(C)c2ncccc2C1 | 97.89% |
| O=C(COc1ccccc1)N1C[C@@H](O)[C@H](N2CCCC2)C1.O=CO | 3.295% |
| Cn1ccnc1CN1CCN2C[C@H](OCc3cccnc3)C[C@H]2C1.O=C(O)C(F)(F)F.O=C(O)C(F)(F)F.O=C(O)C(F)(F)F | -4.128% |
| Cc1cccc(CN2CCC3(CCN(c4cccnc4)C3=O)C2)n1.O=C(O)C(F)(F)F.O=C(O)C(F)(F)F (stereo not drawn) | -4.819% |
| CC(C)=CCN1CCN(C(=O)COc2ccccc2)[C@H]2CS(=O)(=O)C[C@H]21 | -38.59% |
| CC(=O)N1CC[C@H]2N(C)CC[C@@]2(C(=O)Nc2cccnc2)CC1 | 115.3% |
| CN1C[C@H]2N(c3ncccn3)CCC[C@@]2(C(=O)NCC2CC2)C1.O=C(O)C(F)(F)F | 104.5% |
| O=C(O)C(F)(F)F.c1cnc(N2CCO[C@@H]3CN(Cc4ccoc4)C[C@@H]3C2)nc1 | 98.59% |
| COCCN(CCOC)C(=O)c1cn(C(C)(C)C)c2ncccc12 | 135.3% |
| COC(=O)NCC1CCC2(CCNCC2)O1.Cl (stereo not drawn) | -32.05% |
| CC(C)CN1CCNC(=O)C12CCN(C(=O)c1ccccn1)CC2 | -2.981% |
| COc1cc(CNC(C)Cn2cccn2)cc(OC)c1 (stereo not drawn) | 102.9% |
| Cc1cc(CN2CCN3C[C@H](c4ccccc4)[C@@H](CO)[C@H]3C2)on1 | 124.7% |
| CN(C)CCN1CCN(CC2CC2)c2ncccc2C1 | 104.8% |
| CC(C)=CCN1C[C@H]2CC[C@@H]1CN(C(=O)c1c[nH]c(=O)c(Cl)c1)C2 | -5.36% |
| Cc1nn(C)c2ncc(S(=O)(=O)N3CCN4CCCC4C3)cc12 (stereo not drawn) | -0.5952% |
| Cc1ccccc1CNC(Cn1cncn1)c1ccccc1 (stereo not drawn) | 16.93% |
| CN(C)CCN1CCO[C@H]2CN(Cc3ccccn3)C[C@H]21.O=C(O)C(F)(F)F.O=C(O)C(F)(F)F.O=C(O)C(F)(F)F.O=C(O)C(F)(F)F | 10.34% |
